The record followed here is PubChem BioAssay AID1851 (National Center for Advancing Translational Sciences (NCATS), 2009).

Out of some 16,000 compounds screened, about 4,000 (25%) were called active. Another 26% or so got no clear call; they are omitted. The list is a sample of the results. Values without a mark were called inactive. Calls come from the whole dose curve; as a rule, active = well fitted curve in the direction sought with a large enough effect; inconclusive = small, poorly fitted or top-dose-only effect, or effect the other way; inactive = no such curve, though single readings can be large or run the other way.

What is called AC50 is the concentration at which the activity in the assay is half-maximal.
% is set by controls: 0 for no effect and ±100 for the full control effect.

For the assay, the target named is Cytochrome P450 2C9 (Homo sapiens) (UniProt P11712). Put plainly: Cytochrome panel assay with activity outcomes. The settings on record: recombinant CYP, pro-luciferin dealkylation, luminescence, p450-cyp2c9; series mostly up to 57.1 µM.
Sequence of Cytochrome P450 2C9 (Homo sapiens) (P11712 whole entry, looked up): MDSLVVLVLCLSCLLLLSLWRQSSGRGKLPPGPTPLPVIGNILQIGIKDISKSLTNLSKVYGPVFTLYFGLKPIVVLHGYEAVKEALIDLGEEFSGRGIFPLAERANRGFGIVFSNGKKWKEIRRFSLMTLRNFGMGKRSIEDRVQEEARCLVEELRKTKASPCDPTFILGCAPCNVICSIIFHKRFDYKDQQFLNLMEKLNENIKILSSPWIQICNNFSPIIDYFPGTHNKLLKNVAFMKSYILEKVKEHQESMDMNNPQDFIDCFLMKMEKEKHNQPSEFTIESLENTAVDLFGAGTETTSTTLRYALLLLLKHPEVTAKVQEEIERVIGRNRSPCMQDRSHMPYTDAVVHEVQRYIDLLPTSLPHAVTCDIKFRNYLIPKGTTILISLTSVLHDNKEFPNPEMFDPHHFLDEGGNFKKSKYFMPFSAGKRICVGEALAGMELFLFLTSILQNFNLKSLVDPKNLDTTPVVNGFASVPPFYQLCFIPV
In the case of `CC(C)NC[C@@H](O)COc1ccccc1-n1cccc1`, the AC50 result was “inactive”.

For `COc1cccc(-c2cc(C(F)(F)F)n3ncc(S(=O)(=O)c4ccccc4)c3n2)c1`, the AC50 result was “inactive”.

As for `CCCN(C/C=C\I)[C@@H]1CCc2cccc(O)c2C1`, the AC50 result was “inactive”.

Regarding `CC(C)(C)C(=O)Nc1cccc(-c2nc3ccccc3c(=O)o2)c1`, the AC50 is 12.6 µM (active).

Take `CO/N=C(\C(=O)N[C@@H]1C(=O)N2C(C(=O)O)=C(COC(C)=O)CS[C@@H]12)c1csc(N)n1`: the AC50 entry was “inactive”.

Take `CCOc1ccc(N=C2NC(=O)C(CC(=O)O)S2)cc1` (centres undefined): the AC50 result is “inactive”.

`Cc1[nH]n2c(=O)c(C#N)c(-c3ccccc3)nc2c1-c1ccccc1`: the AC50 was 11.2 µM (active).

As to `N#CCCn1c(=O)c(-c2cc(F)cc(F)c2)nc2cnc(N3CCOCC3)nc21`, the AC50 result was “inactive”.

With `O=C1CSc2ccc(C(=O)NCCC3=CCCCC3)cc2N1`, the AC50 result is “inactive”.

Take `Cc1nn(Cc2c(F)c(F)c(F)c(F)c2F)c(C)c1NC(=O)c1c(-c2ccccc2)nn(-c2ccccc2)c1C`: the AC50 is 7.08 µM (active).

With `Cc1noc(C)c1-c1ccc2ncnc(Nc3ccc(F)cc3)c2c1`, the activity, negative = inhibition is -13.2% [at 2.29 µM].

As to `Cc1cc(=Nc2ccc3c(c2)c(N)cc(C)[n+]3C)nc(N)n1C`, the activity, negative = inhibition is 13% [at 11.4 µM].

In the case of `CCOCCn1c(CN(Cc2ccccc2)Cc2ccccc2)nc2c1c(=O)[nH]c(=O)n2C`, the AC50 is 7.94 µM (active).

Turning to `N[C@@H](COP(=O)(O)O)C(=O)O`, the AC50 entry was “inactive”.

Regarding `CCc1cc2c(Sc3nc4ccccc4s3)ncnc2s1`, the AC50 is 11.2 µM (active).

For `C#CCSc1nncn1C(=O)/C=C/c1ccccc1`, the AC50 is 3.98 µM (active).

For the compound `CN(C)C(=O)c1ccc(-c2ccc3ncnc(NCc4cccs4)c3c2)cc1`, the activity, negative = inhibition is 8.22% [at 2.29 µM].

For `COc1ccc(CCC(C)NC2C3CC4CC(C3)CC2C4)cc1` (centres undefined), the AC50 result is “inactive”.

Take `CN1CCC2(CC1)CCN(S(=O)(=O)c1ccccc1)CC2`: the AC50 result is “inactive”.

As for `COc1ccc(C(=O)N2CCC[C@@]3(CCN(C(=O)NC(C)C)C3)C2)cc1`, the AC50 entry was “inactive”.

For the compound `CC(=O)COc1ccc2c(C)c(C)c(=O)oc2c1`, the AC50 was 22.4 µM (active).

On to `COC(=O)[C@H](C)[C@H]1C[C@]1(C)[C@H](NC(=O)OCc1ccccc1)c1ccccc1`, for which the AC50 was 2 µM (active).

Consider `Cc1nc2cnc(Nc3ccccc3)nc2n(C2CC2)c1=O`, for which the AC50 result was “inactive”.

Turning to `N[C@H](CCC(=O)NCS(=O)(=O)O)C(=O)O`, the AC50 entry was “inactive”.

As for `O=c1c(-c2ccc(F)c(F)c2)nc2cncnc2n1Cc1ccccc1Cl`, the AC50 is 5.01 µM (active).

Consider `CCNc1nc(NCC)nc(ON=C(C)C)n1`, for which the AC50 result is “inactive”.

As for `C/C(CCN1CCc2nc(-c3ccccc3)c(-c3ccccc3)cc2C1)=N\OC[C@@H](O)COCc1ccco1`, the activity, negative = inhibition was -7.86% [at 11.4 µM].

For `O=C1c2ccccc2C(=O)C1c1ccccc1`, the AC50 entry is “inactive”.

In the case of `CN(C)CCNC(=O)C(C(=O)c1ccc(F)cc1)n1ccccc1=O` (centres undefined), the AC50 entry is “inactive”.

On to `CO[C@@H]1COC(=O)[C@H]2CCCN2C(=O)C/C=C\[C@@H](C)[C@H](OC)COC(=O)[C@H]2CCCN2C(=O)C/C=C\[C@H]1C`, for which the activity, negative = inhibition was -0.816% [at 11.4 µM].

As for `CCN(CC)CCNC(=O)Cn1nc(-c2ccc(C)cc2)ccc1=O`, the AC50 entry was “inactive”.

For `COc1cccc(Cn2c(=O)cnc3cnc(Oc4cccc(Cl)c4)nc32)c1`, the AC50 was 3.98 µM (active).

`CN(C)C(=O)c1ccc(-c2nccc(NCc3cccnc3)n2)cc1`: the activity, negative = inhibition was 5.1% [at 2.29 µM].

Consider `O=S(=O)(O)c1ccc2cc(N=Nc3cc(S(=O)(=O)O)c4cccnc4c3O)ccc2c1`, for which the activity, negative = inhibition is -4.09% [at 11.4 µM].

As to `Cc1nc(SCC(=O)Nc2c(C)n(C)n(-c3ccccc3)c2=O)nc(C)c1C`, the AC50 result was “inactive”.

Consider `Cn1nccc1C(=O)Nc1ccc(Cl)cc1`, for which the AC50 result is “inactive”.

In the case of `O=S(=O)(O)c1ccc(N=Nc2ccc3c(S(=O)(=O)O)cccc3c2O)c2ccccc12`, the activity, negative = inhibition was -12.3% [at 11.4 µM].

For `c1ccc(-c2nc(CSc3n[nH]c(-c4cccs4)n3)cs2)cc1`, the AC50 was 20 µM (active).

Take `CN1CCN(C2=Cc3ccccc3Oc3ccc(Cl)cc32)CC1`: the AC50 result was “inactive”.

For the compound `CCCCCCN1C=CC(=C/C=C(\C#N)C(=O)OCC)C=C1`, the AC50 is 2.24 µM (active).

As for `CC(C)=CCC/C(C)=C/CO/N=C1/C[C@@H](O)[C@@H](O)[C@@H]2[C@@H]3C(=O)N(C[C@@H]4CCCO4)C(=O)[C@H]3CC[C@H]12`, the activity, negative = inhibition is 4.47% [at 11.4 µM].

For `CCOC(=O)c1c2ccc(OCC(=O)N/N=C/c3ccc(Cl)cc3)cc2n2ccccc12`, the half-maximal activity concentration (AC50) was 6.31 µM (active).

Take `COc1ccc([C@@H]2CNC(=O)C2)cc1OC1CCCC1`: the AC50 entry is “inactive”.

For the compound `CCOc1ccc(-c2nnn(CC(=O)Nc3cc(OC)ccc3OC)n2)cc1OCC`, the AC50 entry was “inactive”.

On to `COc1cc(OC)c2c(c1Cl)O[C@@]1(C2=O)[C@H](C)CC(=O)C[C@@H]1OC`, for which the activity, negative = inhibition is 7.76% [at 25.6 µM].

`Cc1cccc(NC(=S)NC(=O)c2cccs2)n1`: the AC50 is 10 µM (active).

Consider `CC(=O)Nc1c(S(=O)(=O)c2ccccc2)c2nc3ccccc3nc2n1Cc1ccccc1`, for which the concentration at half-maximal activity (AC50) is 8.91 µM (active).

For the compound `COc1ccccc1N1CCN(CCCCN2C(=O)CCC2=O)CC1`, the AC50 is 3.98 µM (active).

With `Cc1noc(C)c1C(=O)N1CCC2(CCCN(C(=O)Nc3ccccc3)C2)CC1`, the AC50 result is “inactive”.

As to `N[C@](CC1c2ccccc2Oc2ccccc21)(C(=O)O)[C@@H]1C[C@@H]1C(=O)O`, the AC50 result was “inactive”.

On to `COc1cccc(Cn2c(=O)c(-c3cn(C)c4ccccc34)nc3cnc(N4CCNCC4)nc32)c1`, for which the AC50 is 20 µM (active).

Regarding `CC(C)Cn1c(SCc2nc3ccccc3c(=O)[nH]2)nc2ccccc2c1=O`, the half-maximal activity concentration (AC50) was 2 µM (active).

As to `Cc1ccc(CS(=O)(=O)CCC(=O)NCCCN2CCCC2=O)cc1`, the AC50 entry is “inactive”.

Regarding `CON/C=C(\C=Nc1ccccc1)c1ncc(C(F)(F)F)cc1Cl`, the AC50 is 7.94 µM (active).

Turning to `CCOc1ccc2[nH]c(=O)c(CN(CCc3ccccc3)C(=O)N3CCOCC3)cc2c1`, the AC50 is 7.08 µM (active).

Consider `COc1ccc(NC(=O)N2CCC3(CC2)CCN(S(=O)(=O)c2ccccc2)CC3)cc1`, for which the AC50 result was “inactive”.

`CCn1c(-c2nonc2NC(=O)c2ccccc2)nc2ccccc21`: the half-maximal activity concentration (AC50) is 0.501 µM (active).

As for `O=C(c1ccco1)N1CCC2(CC1)CN(c1cccc(-c3ccccc3)c1)C2`, the AC50 entry is “inactive”.

Consider `O=C(c1csnn1)N1CCC2(CC1)CN(c1ccccn1)C2`, for which the AC50 entry is “inactive”.

As for `c1ccc(CCc2nc(-c3ccccc3)no2)cc1`, the AC50 result is “inactive”.

Turning to `Cc1n[nH]c(=O)nc1NCc1ccccc1Cl`, the AC50 result was “inactive”.

In the case of `O=C1N(c2ccccc2)c2ccccc2C1(Cc1ccncc1)Cc1ccncc1`, the AC50 is 7.94 µM (active).

Consider `N/C(CC/C(N)=N/O)=N\O`, for which the activity, negative = inhibition was -8.92% [at 11.4 µM].

On to `COc1ccc(-c2nn(-c3ccccc3)cc2/C=N/NC(=O)c2ccc3c(c2)OCO3)cc1`, for which the half-maximal activity concentration (AC50) was 3.16 µM (active).
